Assay results: paper PMC7862700, “An all-to-all approach to the identification of sequence-specific readers for epigenetic DNA modifications on cytosine”

How the values were obtained:
Assay in all cases: DAPPL (digital affinity profiling via proximity ligation, sequencing); 10 mM Tris-HCl pH 7.5, 50 mM NaCl, 1 mM DTT, 4% glycerol, room temperature, 30 min; GST-TFs on glutathione beads, 16-mer random dsDNA library, 0.1% formaldehyde crosslink after washing; high values mean tight binding
FEV = molecular target: T1, FEV (Homo sapiens, UniProt Q99581 1-238); details: protein: recombinant; tags: N-terminal GST; dsDNA, one strand shown
T1 sequence: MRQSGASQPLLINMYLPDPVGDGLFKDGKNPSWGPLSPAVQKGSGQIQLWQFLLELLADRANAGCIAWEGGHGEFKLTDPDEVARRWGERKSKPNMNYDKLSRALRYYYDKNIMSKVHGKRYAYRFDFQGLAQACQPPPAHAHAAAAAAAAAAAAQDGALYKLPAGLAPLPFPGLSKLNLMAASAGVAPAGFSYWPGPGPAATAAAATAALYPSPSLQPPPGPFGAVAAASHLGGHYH
Summary of the method: (§1)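 In yeast, human transcription factors were expressed with a GST fusion, then pulled down on glutathione beads and given DNA barcodes. Pooled with a tag-only sample, they were exposed to 200 nmole of a 16-mer random double-stranded DNA library (Tris/NaCl/DTT/glycerol buffer, room temperature, 30 min), washed, crosslinked with 0.1% formaldehyde, proximity-ligated using BsaI/T4 ligase for 1 h at 37 °C, PCR-amplified and read on an Illumina NextSeq500. Each hexamer's frequency of reads for a factor, divided by the matching frequency for the tag-only sample, gives the binding signal.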

ETV5 = ETV5 (Homo sapiens, UniProt P41161 1-510); details: protein: recombinant; tags: N-terminal GST; dsDNA, one strand shown
Summary of the method: as §1

HSF1 = HSF1 (Homo sapiens, UniProt Q00613 1-529); details: protein: recombinant; tags: N-terminal GST; chain copies: 3; dsDNA, one strand shown
Summary of the method: as §1

SPIC = molecular target: T2, SPIC (Homo sapiens, UniProt Q8N5J4 1-248); details: protein: recombinant; tags: N-terminal GST; dsDNA, one strand shown
T2 sequence: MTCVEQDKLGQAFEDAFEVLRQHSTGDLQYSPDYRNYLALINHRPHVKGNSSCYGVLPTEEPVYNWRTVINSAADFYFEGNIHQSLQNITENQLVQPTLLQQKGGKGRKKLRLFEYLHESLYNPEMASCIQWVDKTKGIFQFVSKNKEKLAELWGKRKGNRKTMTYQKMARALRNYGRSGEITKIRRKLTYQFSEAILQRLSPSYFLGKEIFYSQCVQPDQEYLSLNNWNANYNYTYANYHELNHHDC
Summary of the method: as §1

ELF4 = ELF4 (Homo sapiens, UniProt Q99607 1-663); details: protein: recombinant; tags: N-terminal GST; dsDNA, one strand shown
Summary of the method: as §1

ELK4 = molecular target: T3, ELK4 (Homo sapiens, UniProt P28324-2 1-405); details: protein: recombinant; tags: N-terminal GST; dsDNA, one strand shown
T3 sequence: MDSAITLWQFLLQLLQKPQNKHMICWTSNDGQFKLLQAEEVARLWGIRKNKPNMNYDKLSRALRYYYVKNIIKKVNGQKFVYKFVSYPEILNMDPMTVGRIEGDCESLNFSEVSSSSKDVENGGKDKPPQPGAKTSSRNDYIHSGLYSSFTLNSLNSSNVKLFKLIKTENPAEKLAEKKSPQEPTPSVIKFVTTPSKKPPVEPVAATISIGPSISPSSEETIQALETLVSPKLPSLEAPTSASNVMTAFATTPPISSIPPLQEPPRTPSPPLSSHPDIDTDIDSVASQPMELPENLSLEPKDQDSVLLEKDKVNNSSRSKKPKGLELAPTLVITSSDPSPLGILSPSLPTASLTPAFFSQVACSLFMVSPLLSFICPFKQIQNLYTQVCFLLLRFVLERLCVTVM
Summary of the method: as §1

ETV2 = molecular target: T4, ETV2 (Homo sapiens, UniProt O00321 1-342); details: protein: recombinant; tags: N-terminal GST; dsDNA, one strand shown
T4 sequence: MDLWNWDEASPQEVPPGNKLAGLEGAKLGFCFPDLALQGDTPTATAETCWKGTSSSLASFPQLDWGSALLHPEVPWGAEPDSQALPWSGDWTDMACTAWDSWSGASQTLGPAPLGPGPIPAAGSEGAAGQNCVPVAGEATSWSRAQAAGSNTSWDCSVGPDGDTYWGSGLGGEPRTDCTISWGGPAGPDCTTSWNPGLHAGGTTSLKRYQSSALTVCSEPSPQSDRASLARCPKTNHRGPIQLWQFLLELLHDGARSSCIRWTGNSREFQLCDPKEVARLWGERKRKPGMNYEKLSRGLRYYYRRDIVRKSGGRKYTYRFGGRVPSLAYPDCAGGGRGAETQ
Summary of the method: as §1

ELF3 = molecular target: T5, ELF3 (Homo sapiens, UniProt P78545 1-371); details: protein: recombinant; tags: N-terminal GST; dsDNA, one strand shown
T5 sequence: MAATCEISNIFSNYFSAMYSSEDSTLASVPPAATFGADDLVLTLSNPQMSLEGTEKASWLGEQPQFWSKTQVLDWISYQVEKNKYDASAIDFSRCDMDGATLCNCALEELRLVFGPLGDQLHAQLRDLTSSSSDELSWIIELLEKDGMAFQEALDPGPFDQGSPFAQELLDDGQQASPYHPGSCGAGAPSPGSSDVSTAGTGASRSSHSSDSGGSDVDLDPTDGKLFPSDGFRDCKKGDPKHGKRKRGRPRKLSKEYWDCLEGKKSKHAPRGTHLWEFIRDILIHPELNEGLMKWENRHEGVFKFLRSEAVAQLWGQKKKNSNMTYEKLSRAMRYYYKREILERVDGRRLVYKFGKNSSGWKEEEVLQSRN
Summary of the method: as §1

CRX = CRX (Homo sapiens, UniProt O43186 1-299); details: protein: recombinant; tags: N-terminal GST; dsDNA, one strand shown
Summary of the method: as §1

ETV1 = ETV1 (Homo sapiens, UniProt P50549 1-477); details: protein: recombinant; tags: N-terminal GST; dsDNA, one strand shown
Summary of the method: as §1

ERF = molecular target: T6, ERF (Homo sapiens, UniProt P50548 1-548); details: protein: recombinant; tags: N-terminal GST; dsDNA, one strand shown
T6 sequence: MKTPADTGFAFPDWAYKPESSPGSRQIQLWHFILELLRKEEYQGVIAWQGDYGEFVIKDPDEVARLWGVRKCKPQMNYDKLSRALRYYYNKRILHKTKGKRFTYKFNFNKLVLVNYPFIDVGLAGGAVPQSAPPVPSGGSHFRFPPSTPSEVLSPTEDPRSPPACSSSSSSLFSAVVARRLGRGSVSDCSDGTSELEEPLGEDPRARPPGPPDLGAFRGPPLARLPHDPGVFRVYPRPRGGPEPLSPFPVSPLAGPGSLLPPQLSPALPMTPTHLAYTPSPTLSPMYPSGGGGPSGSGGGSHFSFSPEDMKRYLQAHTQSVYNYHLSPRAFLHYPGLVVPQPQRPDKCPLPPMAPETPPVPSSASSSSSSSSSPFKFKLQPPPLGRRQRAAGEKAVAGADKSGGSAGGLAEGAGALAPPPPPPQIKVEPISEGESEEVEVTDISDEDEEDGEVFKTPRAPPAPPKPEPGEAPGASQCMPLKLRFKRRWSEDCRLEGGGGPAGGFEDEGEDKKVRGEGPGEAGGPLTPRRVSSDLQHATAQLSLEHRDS
Summary of the method: as §1

ETV3L = molecular target: T7, ETV3L (Homo sapiens, UniProt Q6ZN32 1-361); details: protein: recombinant; tags: N-terminal GST; dsDNA, one strand shown
T7 sequence: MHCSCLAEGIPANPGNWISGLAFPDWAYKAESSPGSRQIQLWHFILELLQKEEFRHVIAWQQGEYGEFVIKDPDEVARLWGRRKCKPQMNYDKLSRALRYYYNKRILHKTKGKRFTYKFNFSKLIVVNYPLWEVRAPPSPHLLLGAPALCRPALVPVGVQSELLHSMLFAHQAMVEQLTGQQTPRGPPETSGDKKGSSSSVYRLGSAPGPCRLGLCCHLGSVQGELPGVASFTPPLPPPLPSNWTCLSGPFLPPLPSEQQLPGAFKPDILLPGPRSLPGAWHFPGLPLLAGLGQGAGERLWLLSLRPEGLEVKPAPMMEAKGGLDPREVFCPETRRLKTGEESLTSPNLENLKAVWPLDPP
Summary of the method: as §1

ETS2 = molecular target: T8, ETS2 (Homo sapiens, UniProt P15036 1-469); details: protein: recombinant; tags: N-terminal GST; dsDNA, one strand shown
T8 sequence: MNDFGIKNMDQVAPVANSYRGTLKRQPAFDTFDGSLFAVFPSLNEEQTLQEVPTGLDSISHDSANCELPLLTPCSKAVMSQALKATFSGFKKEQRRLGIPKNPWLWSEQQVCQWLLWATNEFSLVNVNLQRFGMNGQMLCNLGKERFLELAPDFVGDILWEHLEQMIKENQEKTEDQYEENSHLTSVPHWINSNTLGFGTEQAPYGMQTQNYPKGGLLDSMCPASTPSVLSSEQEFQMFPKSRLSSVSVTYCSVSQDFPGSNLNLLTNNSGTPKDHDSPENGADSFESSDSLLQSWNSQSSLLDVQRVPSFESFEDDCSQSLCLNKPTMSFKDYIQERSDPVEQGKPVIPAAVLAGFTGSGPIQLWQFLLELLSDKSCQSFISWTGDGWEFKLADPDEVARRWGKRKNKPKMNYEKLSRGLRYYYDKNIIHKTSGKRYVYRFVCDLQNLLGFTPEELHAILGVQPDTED
Summary of the method: as §1

SPDEF = molecular target: T9, SPDEF (Homo sapiens, UniProt O95238 1-335); details: protein: recombinant; tags: N-terminal GST; dsDNA, one strand shown
T9 sequence: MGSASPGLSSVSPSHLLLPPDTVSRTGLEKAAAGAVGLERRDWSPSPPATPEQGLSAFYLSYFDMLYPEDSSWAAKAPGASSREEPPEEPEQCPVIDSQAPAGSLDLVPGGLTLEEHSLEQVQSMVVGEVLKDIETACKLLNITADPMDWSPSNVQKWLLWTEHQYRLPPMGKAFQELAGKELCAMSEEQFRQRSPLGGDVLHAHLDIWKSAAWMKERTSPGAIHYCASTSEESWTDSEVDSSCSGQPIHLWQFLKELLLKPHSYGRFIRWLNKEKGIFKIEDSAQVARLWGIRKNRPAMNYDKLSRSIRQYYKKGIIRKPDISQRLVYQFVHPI
Summary of the method: as §1

ETV7 = molecular target: T10, ETV7 (Homo sapiens, UniProt Q9Y603 1-341); details: protein: recombinant; tags: N-terminal GST; dsDNA, one strand shown
T10 sequence: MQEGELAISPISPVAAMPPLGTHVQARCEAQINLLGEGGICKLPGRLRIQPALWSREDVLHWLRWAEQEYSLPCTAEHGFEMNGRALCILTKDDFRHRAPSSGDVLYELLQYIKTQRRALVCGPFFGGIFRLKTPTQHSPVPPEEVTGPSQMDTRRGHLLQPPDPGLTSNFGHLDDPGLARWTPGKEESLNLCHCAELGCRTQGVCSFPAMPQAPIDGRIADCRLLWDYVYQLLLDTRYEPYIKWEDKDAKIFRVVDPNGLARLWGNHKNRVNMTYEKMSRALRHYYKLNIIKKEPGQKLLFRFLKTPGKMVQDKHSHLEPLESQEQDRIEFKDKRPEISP
Summary of the method: as §1

ELF5 = molecular target: T11, ELF5 (Homo sapiens, UniProt Q9UKW6-2 1-255); details: protein: recombinant; tags: N-terminal GST; dsDNA, one strand shown
T11 sequence: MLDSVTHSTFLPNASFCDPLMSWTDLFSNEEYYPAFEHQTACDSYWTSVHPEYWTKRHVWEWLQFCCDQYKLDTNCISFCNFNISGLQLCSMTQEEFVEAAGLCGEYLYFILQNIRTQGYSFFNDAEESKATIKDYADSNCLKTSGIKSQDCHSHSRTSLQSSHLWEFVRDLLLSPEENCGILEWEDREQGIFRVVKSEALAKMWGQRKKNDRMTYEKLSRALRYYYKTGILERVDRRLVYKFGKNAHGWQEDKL
Summary of the method: as §1

ETV3 = molecular target: T12, ETV3 (Homo sapiens, UniProt P41162-2 1-143); details: protein: recombinant; tags: N-terminal GST; dsDNA, one strand shown
T12 sequence: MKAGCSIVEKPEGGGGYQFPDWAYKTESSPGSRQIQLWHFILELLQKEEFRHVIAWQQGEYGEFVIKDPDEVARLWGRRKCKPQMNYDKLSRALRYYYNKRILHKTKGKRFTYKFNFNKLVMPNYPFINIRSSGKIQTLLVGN
Summary of the method: as §1

ETV6 = ETV6 (Homo sapiens, UniProt P41212 1-452); details: protein: recombinant; tags: N-terminal GST; dsDNA, one strand shown
Summary of the method: as §1

HSF1, sequence (Q00613 whole entry): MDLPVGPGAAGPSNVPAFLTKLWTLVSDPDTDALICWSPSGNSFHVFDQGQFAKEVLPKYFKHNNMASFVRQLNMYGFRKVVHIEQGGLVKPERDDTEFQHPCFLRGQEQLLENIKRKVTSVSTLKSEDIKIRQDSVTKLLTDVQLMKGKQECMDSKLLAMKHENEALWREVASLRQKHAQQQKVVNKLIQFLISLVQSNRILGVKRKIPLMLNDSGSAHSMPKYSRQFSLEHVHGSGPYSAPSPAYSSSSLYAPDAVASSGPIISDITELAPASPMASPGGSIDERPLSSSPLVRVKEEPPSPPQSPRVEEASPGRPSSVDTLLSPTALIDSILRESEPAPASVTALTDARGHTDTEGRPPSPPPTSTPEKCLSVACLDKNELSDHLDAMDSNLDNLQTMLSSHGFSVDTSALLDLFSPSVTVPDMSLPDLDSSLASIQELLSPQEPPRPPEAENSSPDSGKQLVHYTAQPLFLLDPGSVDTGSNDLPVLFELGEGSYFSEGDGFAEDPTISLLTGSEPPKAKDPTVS
ETV6, sequence (P41212 whole entry): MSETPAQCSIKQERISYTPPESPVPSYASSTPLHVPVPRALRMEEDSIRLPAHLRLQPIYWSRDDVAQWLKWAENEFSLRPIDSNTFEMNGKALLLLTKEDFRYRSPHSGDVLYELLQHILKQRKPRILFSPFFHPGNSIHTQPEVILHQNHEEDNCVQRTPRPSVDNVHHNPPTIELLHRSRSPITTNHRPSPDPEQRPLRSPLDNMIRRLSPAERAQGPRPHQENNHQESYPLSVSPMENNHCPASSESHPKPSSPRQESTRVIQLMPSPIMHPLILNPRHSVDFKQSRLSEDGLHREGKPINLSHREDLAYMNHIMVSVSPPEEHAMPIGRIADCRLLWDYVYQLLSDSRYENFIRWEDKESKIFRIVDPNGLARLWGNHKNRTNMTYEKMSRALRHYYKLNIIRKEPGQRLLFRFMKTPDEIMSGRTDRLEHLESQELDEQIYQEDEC
CRX, sequence (O43186 whole entry): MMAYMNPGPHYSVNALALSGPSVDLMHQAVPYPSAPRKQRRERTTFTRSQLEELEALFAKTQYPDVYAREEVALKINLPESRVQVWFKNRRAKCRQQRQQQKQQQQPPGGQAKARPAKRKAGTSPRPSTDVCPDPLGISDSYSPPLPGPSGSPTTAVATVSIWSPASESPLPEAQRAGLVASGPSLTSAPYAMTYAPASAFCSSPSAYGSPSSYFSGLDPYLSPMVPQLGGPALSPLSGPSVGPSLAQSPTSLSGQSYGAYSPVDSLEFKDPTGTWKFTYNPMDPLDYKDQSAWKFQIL
ETV1, sequence (P50549 whole entry): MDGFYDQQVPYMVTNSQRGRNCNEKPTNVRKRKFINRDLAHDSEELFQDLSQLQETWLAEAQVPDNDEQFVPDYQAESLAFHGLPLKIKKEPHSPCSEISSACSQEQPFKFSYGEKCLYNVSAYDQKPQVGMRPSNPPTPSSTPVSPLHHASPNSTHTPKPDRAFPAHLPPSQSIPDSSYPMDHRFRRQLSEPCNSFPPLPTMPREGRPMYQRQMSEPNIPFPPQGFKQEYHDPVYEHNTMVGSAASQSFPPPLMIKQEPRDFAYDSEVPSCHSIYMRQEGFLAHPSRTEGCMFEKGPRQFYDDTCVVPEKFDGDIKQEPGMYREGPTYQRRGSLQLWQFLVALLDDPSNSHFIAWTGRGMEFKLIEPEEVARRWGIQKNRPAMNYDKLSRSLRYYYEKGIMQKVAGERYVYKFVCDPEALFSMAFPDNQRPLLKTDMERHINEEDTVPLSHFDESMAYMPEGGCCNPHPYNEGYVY
ETV5, sequence (P41161 whole entry): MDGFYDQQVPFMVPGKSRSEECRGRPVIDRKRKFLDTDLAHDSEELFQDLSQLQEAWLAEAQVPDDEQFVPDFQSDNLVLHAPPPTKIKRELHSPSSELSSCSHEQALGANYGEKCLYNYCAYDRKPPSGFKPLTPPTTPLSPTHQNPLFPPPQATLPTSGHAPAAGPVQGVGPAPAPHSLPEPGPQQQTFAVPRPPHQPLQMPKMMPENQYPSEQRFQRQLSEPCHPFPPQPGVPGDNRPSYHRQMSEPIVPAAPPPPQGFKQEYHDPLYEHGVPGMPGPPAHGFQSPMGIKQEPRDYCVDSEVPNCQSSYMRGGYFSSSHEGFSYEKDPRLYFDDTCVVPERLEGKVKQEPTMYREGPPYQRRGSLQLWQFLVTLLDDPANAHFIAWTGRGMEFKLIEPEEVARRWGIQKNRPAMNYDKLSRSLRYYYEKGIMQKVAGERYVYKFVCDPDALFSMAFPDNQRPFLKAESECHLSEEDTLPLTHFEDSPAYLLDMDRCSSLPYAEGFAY
ELF4, sequence (Q99607 whole entry): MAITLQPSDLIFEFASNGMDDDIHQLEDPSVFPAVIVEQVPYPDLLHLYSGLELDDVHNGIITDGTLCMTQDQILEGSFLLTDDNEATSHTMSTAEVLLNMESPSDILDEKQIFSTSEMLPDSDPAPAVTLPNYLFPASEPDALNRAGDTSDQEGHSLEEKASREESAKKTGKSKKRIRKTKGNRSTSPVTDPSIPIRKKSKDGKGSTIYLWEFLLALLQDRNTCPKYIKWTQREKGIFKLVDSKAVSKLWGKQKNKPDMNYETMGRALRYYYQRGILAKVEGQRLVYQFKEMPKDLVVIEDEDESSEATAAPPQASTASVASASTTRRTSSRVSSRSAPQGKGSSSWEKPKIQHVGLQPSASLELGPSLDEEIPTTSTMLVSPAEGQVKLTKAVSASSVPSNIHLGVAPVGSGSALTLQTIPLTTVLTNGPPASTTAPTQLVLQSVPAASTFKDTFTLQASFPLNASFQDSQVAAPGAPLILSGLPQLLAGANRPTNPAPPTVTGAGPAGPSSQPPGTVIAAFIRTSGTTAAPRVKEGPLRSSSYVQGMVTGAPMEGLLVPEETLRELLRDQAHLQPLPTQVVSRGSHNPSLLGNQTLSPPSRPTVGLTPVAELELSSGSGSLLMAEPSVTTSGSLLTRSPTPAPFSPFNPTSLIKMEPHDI

In the case of TGTACT, the binding signal (FEV) is reported as 1.41 fold enrichment (6-mer frequency, TF over GST control), the binding signal (ETV5) is reported as 1.34 fold enrichment (6-mer frequency, TF over GST control) and the binding signal (HSF1) is reported as 1.18 fold enrichment (6-mer frequency, TF over GST control). For the same sequence, the binding signal (SPIC) was 1.18 fold enrichment (6-mer frequency, TF over GST control), the binding signal (ELF4) was 1.29 fold enrichment (6-mer frequency, TF over GST control) and the binding signal (ELK4) was 1.2 fold enrichment (6-mer frequency, TF over GST control). For the same sequence, the binding signal (ETV2) was 1.3 fold enrichment (6-mer frequency, TF over GST control), the binding signal (ELF3) was 1.23 fold enrichment (6-mer frequency, TF over GST control) and the binding signal (CRX) was 1.15 fold enrichment (6-mer frequency, TF over GST control). The binding signal (ETV1) was 1.34 fold enrichment (6-mer frequency, TF over GST control), the binding signal (ERF) was 1.11 fold enrichment (6-mer frequency, TF over GST control) and the binding signal (ETV3L) was 1.26 fold enrichment (6-mer frequency, TF over GST control). For the same sequence, the binding signal (ETS2) was 1.27 fold enrichment (6-mer frequency, TF over GST control), the binding signal (SPDEF) was 1.71 fold enrichment (6-mer frequency, TF over GST control) and the binding signal (ETV7) was 1.24 fold enrichment (6-mer frequency, TF over GST control). For the same sequence, the binding signal (ELF5) was 1.37 fold enrichment (6-mer frequency, TF over GST control), the binding signal (ETV3) was 1.22 fold enrichment (6-mer frequency, TF over GST control) and the binding signal (ETV6) was 1.28 fold enrichment (6-mer frequency, TF over GST control).
